Hit rate of the full screen: of about 370,000 compounds, about 2,600 (0.7%) were called active. The sample holds actives, similar compounds and a random draw of the others, so the mix is not that of the screen.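 How the source made its calls: active means inhibition above a cutoff: mean of compounds within the control limits plus 3 SD of those (cut at about 17% in these data); inactive means the rest.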

The assay deals with Sialate O-acetylesterase (Homo sapiens) (UniProt Q9HAT2). As to the kind of experiment: blockers of sialate O-acetylesterase activity-probe labeling – biochemical, fluorescence polarization, FP-Rh probe, 1536-well HTS, primary screen (AID 1053197).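 Further: 0% = plate median of compound wells and 100% = probe without SIAE protein.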 The following applies: SIAE FP-Rh probe binding, at 9.66 µM, hits give high values.
Sequence of Sialate O-acetylesterase (Homo sapiens) (Q9HAT2 whole entry, looked up): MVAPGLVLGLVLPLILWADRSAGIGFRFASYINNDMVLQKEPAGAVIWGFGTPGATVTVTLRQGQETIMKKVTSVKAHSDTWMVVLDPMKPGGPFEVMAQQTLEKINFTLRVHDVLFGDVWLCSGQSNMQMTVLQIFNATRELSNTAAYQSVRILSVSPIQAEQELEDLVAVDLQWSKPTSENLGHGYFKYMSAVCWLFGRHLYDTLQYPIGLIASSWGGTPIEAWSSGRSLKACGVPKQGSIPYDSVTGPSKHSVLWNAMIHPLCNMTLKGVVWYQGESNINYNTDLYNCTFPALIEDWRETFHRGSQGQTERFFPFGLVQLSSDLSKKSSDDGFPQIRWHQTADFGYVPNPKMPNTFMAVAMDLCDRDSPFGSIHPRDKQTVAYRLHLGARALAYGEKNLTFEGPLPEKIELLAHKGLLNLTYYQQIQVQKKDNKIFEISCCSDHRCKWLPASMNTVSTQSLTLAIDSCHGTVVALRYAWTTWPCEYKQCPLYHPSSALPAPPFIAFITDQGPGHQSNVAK
With `C=CCN1C(=O)[C@@H](CC(=O)NCCCOCCCC)[C@]2(C(=O)OCC)CCCCC/C=C/12`, the inhibition was -0.48% (inactive).
Next, `Cc1ccnc(NS(=O)(=O)c2ccc(NC(=O)c3ccc(S(=O)(=O)N4CCOCC4)cc3)cc2)n1`: 21% (active); `CC(C)(C)NC(=O)C(c1cccnc1)N(C(=O)c1cnco1)c1ccc(C(C)(C)C)cc1` (stereo unspecified): 2.03% (inactive); `CCCNC(=O)Nc1ccc2c(c1)C(=O)N(C)[C@H]1CC[C@H](CC(=O)NCC3CCCCC3)O[C@@H]1CO2`: -0.34% (inactive).
The result for `Cc1ccc(N2C(=O)C3N=NN(CC(=O)N4N=C(c5cccc6ccccc56)CC4c4ccccc4)C3C2=O)cc1` (stereo unspecified) reads -11.7% (inactive); that for `NC(=O)C1CCN(C(=O)COc2cccc3cccnc23)CC1`, 4% (inactive); that for `COc1ccc(C(=O)CSc2nnc(-c3cnccn3)n2-c2ccc(C)cc2)cc1`, 4.14% (inactive).
In the case of `CCC(CO)Nc1cccc2c1S(=O)(=O)N(Cc1cn(Cc3ccccc3C(F)(F)F)nn1)Cc1ccccc1O2` (stereo unspecified), the inhibition was 7.92% (inactive).
Next, `CN1c2ccc(C=O)c3c(C=O)ccc(c23)N(C)C1(C)C`: 21.9% (active).
The result for `C/C(=N\NC(=O)CNc1cccc2ccccc12)c1ccc(Br)s1` reads -5.3% (inactive); that for `Cc1cc(C(=O)NNC(=O)c2cccc(S(=O)(=O)N3CCOCC3)c2)c2ccccc2n1`, 0.67% (inactive).
Take `CCN(C(=O)COC(=O)C1CCN(S(=O)(=O)c2ccc(C)c(C)c2)CC1)C1CCS(=O)(=O)C1` (stereo unspecified): the inhibition is 26.2% (active).
Next, `CC(C)N1CCCCC(NC(=O)C(C)(C)C)C1=O` (stereo unspecified): -4.73% (inactive).
Next, `Cc1cc(NS(=O)(=O)c2ccc(NC(=O)CSc3nnc(SCc4ccc(F)cc4)s3)cc2)nc(C)n1`: -8.85% (inactive).
Next, `CCC(=O)Nc1ccc(C(=O)CSc2nnc(CNc3ccc(Cl)cc3)o2)cc1OC`: -0.55% (inactive).
With `O=C1C(=O)N(Cc2ccc(-c3ccsc3)cc2)c2ccc(OC(F)(F)F)cc21`, the inhibition was 4.4% (inactive).
The result for `CC(=O)Nc1nc2ncccn2c1-c1ccc(C(F)(F)F)cc1` reads 4.66% (inactive); that for `COc1ccc(C(=O)O)cc1S(=O)(=O)NC1CCN(Cc2ccccc2)CC1`, 0.4% (inactive); that for `CC1(C)C/C(=C(/C#N)C(N)=O)CCO1`, 17.1% (active).
Next, `Cc1ccc(C(=O)C2CCN(CC(=O)NCCC(C)C)CC2)cc1`: 4.25% (inactive); `COc1ccc(CN(CCN2CCOCC2)C(=O)c2ccc(C)cc2)cc1OC`: -2.14% (inactive).
The result for `COC(=O)[C@]12C[C@H](CC(=O)NCCCN3CCCC3=O)C(=O)N(CCc3ccc(OC)c(OC)c3)C1=C[C@H](COCc1ccccc1)O[C@@H]2C` reads -1.06% (inactive).
`COC(=O)C1CN(CC(C)C)CCS(=O)(=O)N1Cc1ccc(F)cc1` (stereo unspecified): the inhibition was -0.32% (inactive).
For the compound `N[C@@H](Cc1ccccc1)C(=O)N1CCC[C@@H]1C(=O)N1CCC2CCN(S(=O)(=O)c3ccccc3)CC21` (stereo partly specified), the inhibition is 1.02% (inactive).
Next, `CCOC(=O)C1=C(C)NC2=C(C(=O)CC(C)(C)C2)C1c1ccc2c(c1)OCO2` (stereo unspecified): -1.17% (inactive); `O=C(NCc1cccnc1)c1ccc2nc([C@@H]3O[C@H](CO)[C@H](O)[C@H](O)[C@H]3O)[nH]c2c1`: -0.84% (inactive); `CCN(CC)CCCC(C)n1c2nc(=O)[nH]c(=O)c-2nc2cc(Cl)ccc21` (stereo unspecified): 29.6% (active).
In the case of `O=C(O)c1ccccc1N=N/C(=N/Nc1cc(S(=O)(=O)O)ccc1O)c1ccccc1`, the inhibition is 28.9% (active).
Regarding `CCCCCN1CCCCC(NC(=O)C(C)CCC)C1=O` (stereo unspecified), the inhibition was -1.97% (inactive).
The result for `COc1ccc2c(c1)CN1CN(CCc3ccccc3)S(=O)(=O)CC21` (stereo unspecified) reads -7.42% (inactive).
The result for `Cc1nc(CNc2ncnc3ccc(-c4ccc5c(c4)OCO5)cc23)cs1` reads -10.9% (inactive); that for `CC(C)c1cc(N=O)cc(C(C)C)c1O`, 25.2% (active).
As for `O=C1CC[C@@H](COc2ccc3[nH]cc(-c4ccccc4)c3c2-c2ccccc2)N1`, the inhibition is 3.06% (inactive).
Next, `CCCCC[C@H](C)N1C[C@@H](COCc2ccccc2)Oc2cc(N3CCC[C@@H]3CO)ccc2S1(=O)=O`: 2.79% (inactive); `COc1ccc(C2C3=C(OC(C)=O)c4ccccc4C3=Nc3c2c(=O)n(C)c(=O)n3C)cc1` (stereo unspecified): 1.68% (inactive); `CCCCNC(=O)C1CCCN(S(=O)(=O)c2ccc(S(=O)(=O)NCC(C)C)cc2)C1` (stereo unspecified): -1.45% (inactive).
For `O=C(c1cccnc1)N1CCN(S(=O)(=O)c2cccs2)CC1`, the inhibition is 4.01% (inactive).
Next, `Nc1ncnc2c1ncn2[C@@H]1O[C@H](C(=O)N[C@@H](CCc2ccccc2)C(=O)NCC(=O)N2CCOCC2)[C@@H](O)[C@H]1O`: 2.34% (inactive); `CC(C)=CCc1ccc(O)c(=O)cc1C(C)C`: 6.87% (inactive); `c1ccc2[nH]c(-c3nc4ccccc4[nH]3)nc2c1`: 47.9% (active).
The result for `NC(=O)Cc1ccc2sc(-c3ccccc3)nc2c1` reads 5.29% (inactive); that for `N#Cc1ccc(OC[C@@H](O)CN2CCC(C(O)(c3ccccc3)c3ccccc3)CC2)c(F)c1`, -5.05% (inactive).
The result for `CCn1c(CSc2ncccn2)nnc1SCC(=O)N1c2ccccc2CC1C` (stereo unspecified) reads 6.44% (inactive); that for `COc1cccc(N(C)C(=O)[C@@H](C)[C@@H](O)c2ccc3ccccc3c2)c1`, -4% (inactive); that for `CN(C)c1ccc(N/C=C/C(=O)C(F)(F)F)cc1`, 17.9% (active).
In the case of `Nc1ncnc2c1ncn2[C@@H]1O[C@H](C(=O)NCC(F)(F)F)[C@@H](O)[C@H]1O`, the inhibition is 51.2% (active).
The result for `COc1cccc(Cn2cc(COC(=O)Nc3ccc(F)cc3)nn2)c1` reads -7.19% (inactive); that for `CC1CN(/C=C/C(=O)C(F)(F)F)CC(C)O1` (stereo unspecified), 2.43% (inactive).
`COc1ccc(OC)c(CN2CCN(C(=O)CNC(=O)c3cc(C)cc(C)c3)CC2)c1`: the inhibition is 21.8% (active).
For `O=C(O)Cc1sc(-c2ccccc2)nc1-c1cccs1`, the inhibition is 23.1% (active).
Next, `COC(=O)[C@]12C[C@H](CC(=O)NCc3cccc4ccccc34)C(=O)N(CCc3ccc(OC)c(OC)c3)C1=C[C@H](C1CCCC1)O[C@@H]2C`: -2.97% (inactive); `CC(=O)O[C@@]1(C(C)=O)CCC2[C@H]3C=C(C)C4=CC(=O)CC[C@@]4(C)C3CC[C@]21C` (stereo partly specified): 4.07% (inactive); `COC(=O)/C(=C1\Oc2ccc(C(C)(C)C)cc2S1)C(F)(F)F`: 0.75% (inactive).
As for `COc1ccccc1-n1c(SCC(=O)O)nc2sc3c(c2c1=O)CCC3`, the inhibition is -0.36% (inactive).
The result for `Cc1ccc(-n2c(SCC(=O)Nc3ccc(S(=O)(=O)Nc4nccs4)cc3)nnc2-c2ccncc2)cc1` reads -12.6% (inactive); that for `CCSc1nc(O)c(C(c2cccc(OC)c2)c2c(O)nc(SCC)[nH]c2=O)c(=O)[nH]1`, -2.73% (inactive).
As for `CNCC(O)c1ccc(O)c(O)c1` (stereo unspecified), the inhibition is 4.81% (inactive).
Next, `CC(C)c1cc(C(=O)N/N=C/c2ccoc2)c(O)c(C(C)C)c1`: -13.5% (inactive).
With `COC(=O)C[C@@H]1CC[C@@H]2[C@@H](COc3ccc(NC(=O)Nc4ccc(F)c(F)c4)cc3C(=O)N2C)O1`, the inhibition is -2.22% (inactive).
The result for `Cc1nc2ccc(C(=O)N3CCN(C(=O)C(C)(C)C)CC3)cc2n1C1CCCC1` reads 1.16% (inactive); that for `O=C(CSc1nnc(COc2ccccc2)n1Cc1ccco1)c1ccc2ccccc2c1`, -7.8% (inactive).
`O=C(CSc1nc2ccccc2n1Cc1ccccc1)NNC(=S)Nc1ccccc1`: the inhibition was 2.33% (inactive).
Regarding `Oc1ccc(N=Cc2c(O)ccc3ccccc23)cc1`, the inhibition was 21% (active).
As to `COc1ccc(-c2cc(C(=O)NC(C(=O)O)C(C)C)c(C)o2)cc1OC` (stereo unspecified), the inhibition is -1.04% (inactive).
As for `COC(=O)C12C=C3CC(c4ccccc4)=C3C(=O)N1Cc1[nH]c3ccccc3c1C2` (stereo unspecified), the inhibition was 5.02% (inactive).
Regarding `C=CCN1C(=O)[C@@H](CC(=O)N2CCN(C(=O)c3ccco3)CC2)[C@]2(C(=O)OC)CCCCC=C12`, the inhibition is 2.59% (inactive).
For `CCOC(=O)[C@@]12CCC3=C1N(CCC3)C(=O)[C@H](CC(=O)N1CCN(C(=O)c3ccco3)CC1)C2`, the inhibition is 8.17% (inactive).
Next, `CC(=O)NC(c1cccs1)c1cc(Br)c2cccnc2c1O` (stereo unspecified): 20.8% (active).
On to `O=C1CCC2(CCC(c3ccc(Cl)cc3)CC2)N1CCO` (stereo unspecified), for which the inhibition is 6.92% (inactive).
Next, `Oc1ccc(/C=C/c2c(F)cccc2F)c2cccnc12`: 9.1% (inactive).
For `COc1ccc(C(=O)NNc2cc(C)nc(NNC(=O)c3ccc(OC)cc3)n2)cc1`, the inhibition was -3.36% (inactive).
On to `CCOc1ccc(-c2nnc3ccc(SC)nn23)cc1`, for which the inhibition was -1.24% (inactive).
The result for `Cc1c(CN2CCCCC2)c(O)n(CCO)c(=O)c1C#N` reads -5.55% (inactive); that for `COc1cc(C(=O)Nn2c(O)c(C3=c4ccccc4=NC3=O)sc2=S)ccc1O`, 40.2% (active); that for `O=S1(=O)c2ccc(Br)cc2OC[C@H](Cc2ccccc2)N1Cc1cn(Cc2ccccc2)nn1`, 3.61% (inactive).
The result for `Cc1ccc(NC(=O)[C@H](Cc2ccccc2)NC(=O)CC[C@H]2O[C@@H](n3ccc(=O)[nH]c3=O)[C@H](O)[C@@H]2O)cc1C` reads 0.53% (inactive); that for `Cc1[nH]c2ccccc2c1C(=O)CN1CCCC(C)C1` (stereo unspecified), -6.16% (inactive); that for `O=C(NN=C1CCC(=NNC(=O)c2cccnc2)CC1)c1cccnc1`, 20.1% (active).
As for `CN[C@H]1C[C@H]2c3cc(N4CCOCC4)ccc3CCN2C[C@H]1[C@H](C)O`, the inhibition is 3.31% (inactive).
Next, `CCOC(=O)C1CCN(C(=O)C(C)(C)NC(=O)Nc2ccc(F)c(F)c2)CC1`: 0.69% (inactive).
Next, `CCOc1ccccc1Nc1ccc(C(=O)O)cc1[N+](=O)[O-]`: 17.1% (active); `COc1ccc(-c2nnc(SCC(=O)c3ccc4c(c3)OCCO4)o2)cc1`: -8.81% (inactive); `Cc1ccc(/C=N/NC(=S)NC2CCCCC2)o1`: 8.46% (inactive).
For `C=CCOC/C=C/C#CCN(CC=C)Cc1ccc(OC)cc1OC`, the inhibition was -0.76% (inactive).
The result for `Cc1c(C(C)c2ccccc2O)[nH]c2ccccc12` (stereo unspecified) reads 3.42% (inactive); that for `CCC(=O)c1c(CC)c2n3c1=CC[C@H]3CC(Br)C=2` (stereo partly specified), -1.56% (inactive); that for `CCN(/N=C/c1ccc(N(C)C)cc1)c1nc2ccccc2[nH]1`, 4.94% (inactive).
Take `COc1ccc2nc(Nc3nc4cc5c(cc4s3)OCCO5)sc2c1`: the inhibition was 21.1% (active).
Next, `O=C(NC(=S)Nc1cccc(-c2ccc(CO)o2)c1)c1cccs1`: -33.9% (inactive).
Next, `CCN(CC)S(=O)(=O)c1cc(C(=O)Nc2cc(S(=O)(=O)N3CCOCC3)ccc2N2CCCC2)ccc1F`: 1.03% (inactive).
As for `Nn1c(SCC(=O)N2c3ccccc3Sc3ccccc32)nnc1-c1n[nH]c2c1CCC2`, the inhibition is -8.15% (inactive).
For the compound `COc1ccc(C2CC=C(C(=O)O)C(c3ccccc3F)N2S(=O)(=O)c2ccc(C)cc2)cc1OC` (stereo unspecified), the inhibition was -2.16% (inactive).
With `CCN(/N=C/c1ccccc1)c1cc(=O)n(C)c(=O)[nH]1`, the inhibition is 10.2% (inactive).
As for `O=C(NCCCc1ccccc1)[C@H](Cc1ccccc1)NC1(C(=O)NCCc2c[nH]c3ccccc23)CCC1`, the inhibition was 4.77% (inactive).
The result for `CCOc1ccc2nc(NC(=O)CSc3nc4c(c(=O)n(C)c(=O)n4C)n3CC)sc2c1` reads -3.15% (inactive); that for `Oc1ccc(C2Nc3cccc4cccc(c34)N2)cc1`, 58.9% (active).

Values taken from PubChem BioAssay AID1053197 (The Scripps Research Institute Molecular Screening Center, 2014).
